Reference: paper PMC4336329 (PLoS ONE, 2015)
About 14,000 (4.5%) of roughly 310,000 compounds showed an effect of 50% or more. Effects have a minus sign here. This excerpt belongs to a sample that is enriched for strong results.

Target: human ether-à-go-go-related gene (hERG) potassium channel (human, UniProt Q12809)
Experiment: primary screen, population patch clamp on CHO cells stably expressing hERG; higher = less effect of the substance
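Further: peak tail current of the secondary pulse compared with the same well before compound.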

Sequence of human ether-à-go-go-related gene (hERG) potassium channel (Q12809 whole entry, looked up): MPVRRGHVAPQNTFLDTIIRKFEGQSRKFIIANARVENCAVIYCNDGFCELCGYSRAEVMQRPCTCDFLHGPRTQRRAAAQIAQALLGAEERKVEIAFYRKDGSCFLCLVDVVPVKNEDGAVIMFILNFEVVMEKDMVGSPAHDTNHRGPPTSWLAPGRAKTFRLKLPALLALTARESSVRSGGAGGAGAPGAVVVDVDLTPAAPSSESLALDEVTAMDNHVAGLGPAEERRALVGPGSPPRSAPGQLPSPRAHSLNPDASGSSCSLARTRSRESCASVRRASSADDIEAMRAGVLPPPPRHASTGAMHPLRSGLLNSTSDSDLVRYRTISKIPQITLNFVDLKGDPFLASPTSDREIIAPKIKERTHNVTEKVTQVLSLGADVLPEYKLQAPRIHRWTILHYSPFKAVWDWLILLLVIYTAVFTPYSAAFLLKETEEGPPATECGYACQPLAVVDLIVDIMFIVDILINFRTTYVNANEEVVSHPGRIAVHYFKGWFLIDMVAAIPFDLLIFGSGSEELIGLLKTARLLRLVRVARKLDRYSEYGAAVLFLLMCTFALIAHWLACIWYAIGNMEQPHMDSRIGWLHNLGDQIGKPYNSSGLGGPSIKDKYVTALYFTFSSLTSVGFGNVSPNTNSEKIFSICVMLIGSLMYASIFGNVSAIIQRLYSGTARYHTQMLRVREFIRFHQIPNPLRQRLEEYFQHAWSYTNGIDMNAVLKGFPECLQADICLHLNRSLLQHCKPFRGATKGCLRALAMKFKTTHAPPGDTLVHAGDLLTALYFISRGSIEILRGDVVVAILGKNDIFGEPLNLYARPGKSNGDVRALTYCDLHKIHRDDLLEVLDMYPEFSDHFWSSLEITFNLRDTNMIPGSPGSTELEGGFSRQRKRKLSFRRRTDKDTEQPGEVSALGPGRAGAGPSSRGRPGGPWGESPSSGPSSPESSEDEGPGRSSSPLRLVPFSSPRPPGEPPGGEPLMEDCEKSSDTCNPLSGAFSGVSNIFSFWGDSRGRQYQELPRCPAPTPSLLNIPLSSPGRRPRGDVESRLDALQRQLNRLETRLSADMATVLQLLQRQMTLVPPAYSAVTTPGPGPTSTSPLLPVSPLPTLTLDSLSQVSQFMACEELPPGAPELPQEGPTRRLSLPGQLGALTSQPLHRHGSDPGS

| Compound | hERG current change (%, negative = inhibition) at 10uM |
| --- | --- |
| CCCc1ccc(OCC(O)CN2CCCC2)cc1.Cl (stereo not drawn) | -27.8% |
| Cc1cc(C)cc(NC(=O)C2CCC(CNC(=O)[C@@H]3Cc4ccccc4CN3)CC2)c1 (stereo partly drawn) | 0.322% |
| CC(C)(C)C(=O)NC1CCSC1=O (stereo not drawn) | 8.46% |
| Cc1c(C(=O)NCCCN2CCOCC2)sc2nc(-c3ccccc3)cn12 | -48.5% |
| COCCCNC(=O)C1CCN(c2ccc(N3CCOCC3)nn2)CC1 | 10.1% |
| O=C(CCc1nnc(CCCCc2ccccc2)o1)NCCCc1cccnc1 | -14.8% |
| CCOC(=O)C1CCN(c2cc3c(cc2NC(=O)c2cc(OC)ccc2Br)n(C)c(=O)n3C)CC1 | 0.12% |
| Cn1cccc1CC(=O)NNC(=O)Nc1cccc(Cl)c1 | 18.9% |
| COc1ccccc1-c1nnc2sc(COc3ccc(F)cc3)nn12 | -74% |
| CN(C(=O)COC(=O)c1nc(Cl)ccc1Cl)c1ccccc1 | 17.6% |
| c1cc(-c2cn(C[C@H]3CC[C@@H]([C@@H]4CC[C@H](Cn5cc(-c6ccsc6)nn5)O4)O3)nn2)cs1 | -75.5% |
| O=C(Oc1ccc2ccccc2c1)c1ccco1 | 5.27% |
| O=C1C2(CCC13COC(c1ccc(O)cc1)OC3)COC(c1ccc(O)cc1)OC2 (stereo not drawn) | -2.43% |
| O=C(c1ccco1)N1N=C(c2cccs2)CC1c1ccc(F)cc1 (stereo not drawn) | -29% |
| C=CCn1c(O)c(N=NC(=O)CNC(=O)c2ccco2)c2ccccc21 | -4.55% |
| Cl.N=c1n(CCN2CCCCC2)c2ccccc2n1CC(O)c1ccc(Cl)c(Cl)c1 (stereo not drawn) | -105% |
| CN(C)CCNC(=O)C1CC(=O)N(c2ccc(F)c(Cl)c2)C1 (stereo not drawn) | -11.2% |
| c1ccc(-c2nc3nc4ccccc4nc3n2Cc2ccco2)cc1 | -61.2% |
| CC(C)c1nc(=S)n(-c2ccccc2)[nH]1 | 17.5% |
| COCCN(C(=S)Nc1cc(C)ccc1C)C(C)c1cccnc1 (stereo not drawn) | -25.4% |
| C/C(=N\NC(=O)CN1CCN(Cc2ccc(C)cc2)CC1)c1ccncc1 | -74.8% |
